What all share (assay type): functional
The test system of test [1] is Plasmodium falciparum. Nature of the test: GSK_TCMDC: Inhibition of Plasmodium falciparum 3D7 in whole red blood cells, using parasite LDH activity as an index of growth. Test compounds present at 2uM.
Test [2] has as its system Plasmodium falciparum. Nature of the test: GSK_TCMDC: Inhibition of Plasmodium falciparum Dd2 in whole red blood cells, using parasite LDH activity as an index of growth. Test compounds present at 2uM.
Test [3] deals with HepG2. Briefly: GSK_TCMDC: Percent inhibition of human HepG2 cell line. Test compounds present at 10uM.

Among the data in ChEMBL document CHEMBL1157539, “Thousands of chemical starting points for antimalarial lead identification” (Nature, 2010) are Inhibition values, retold here.

Several values for one entry are separate records, joined by “and”; a condition that tells them apart may be missing. Identical values can stand only once.

As usually defined, the Inhibition is the drop in the measured response relative to a control, in per cent. Read a high Inhibition as a response far below the control.

As to `CCCCCCC(C)(C)c1cc(O)c2c(c1)OC(C)(C)c1ccncc1-2.Cl`, the Inhibition in test [1] is recorded as 95%; in test [2], 99%; in test [3], 4%.
The matching figures for `COCCSc1ccc(CC(C)NCC(O)c2cccc(Cl)c2)cc1.Cl` (stereo not given): 97%, 73% and 2%.
As for `O=C(/C=C/c1ccc(Cl)c(Cl)c1)NC1CCC(CN2CCC(c3c[nH]c4ccccc34)CC2)CC1` (stereo not given), the figures for the Inhibition in test [1], in test [2] and in test [3] were 100%, 85% and 27%, respectively.
Consider `COC(C(=O)OCCC1CCCN1C)(c1ccccc1)c1ccccc1` (stereo not given), for which the Inhibition is 98% in test [1], 9% in test [2] and 6% in test [3].
The matching figures for `COc1ccc(NC(=S)NC(NC(=O)CF)C(Cl)(Cl)Cl)cc1[N+](=O)[O-]` (stereo not given): 97%, 0% and 66%.
The matching figures for `C=CCOc1ccccc1CNCC(O)c1cccc(C(F)(F)F)c1` (stereo not given): 99%, 98% and 10%.
The matching figures for `CC(=O)C1(c2ccccc2)CCN(CCC2(c3ccc(Cl)c(Cl)c3)CN(C(=O)Nc3cc(F)cc(F)c3)CCO2)CC1` (stereo not given): 86%, 20% and 2%.
On to `CCN(CC)CCN1C(=O)C(O)(c2ccccc2Cl)c2c1cc(C#N)cc2C(F)(F)F` (stereo not given), for which the figures for the Inhibition in test [1], in test [2] and in test [3] were 88%, 19% and 21%, respectively.
For `CC[C@H]1CN2CC[C@H]1C[C@H]2[C@H](O)c1cc(-c2cccc(C)c2)nc2ccc(OC)cc12.Cl`, in that order: 100%, 100% and 15%.
Consider `CCCCCCc1cc(O)c2c3c(c(=O)oc2c1)CCN(C)C3`, for which the Inhibition is listed as 99% in test [1], 66% in test [2] and 0% in test [3].
The matching figures for `Cc1cc(-c2ncc[nH]2)ccc1-c1ccc(C(=O)N2CCc3cc4c(cc32)C2(CCN(C)CC2)CO4)cc1.Cl`: 100%, 98% and 32%.
The matching figures for `Cc1cc(C)c(CC(C)NCC(O)c2cccc(C(F)(F)F)c2)c(C)c1.Cl` (stereo not given): 100%, 99% and 0%.
For `Cc1[nH]c2ccc(O)cc2c1C1CCN(CC2CCN(C(=O)/C=C/c3ccc(Cl)c(Cl)c3)CC2)CC1`, the Inhibition in test [1] is given as 99%; in test [2], 99%; in test [3], 23%.
On to `CC[C@H]1CN2CC[C@@H]1C[C@H]2[C@H](O)c1cc[n+]([O-])c2ccc(OC)cc12`, for which the Inhibition in test [1] turned out to be 95%; in test [2] it was 1%; in test [3] it was 0%.
For the molecule `O=C(O)C(F)(F)F.O=C(c1cccs1)N(Cc1cccc(-c2ccc(CNC3CCCC3)cc2)c1)C1CCN(Cc2ccccc2)CC1`, the results for the Inhibition in test [1], in test [2] and in test [3] were 90%, 74% and 20%, respectively.
For `CC(=O)N(Cc1cccc(-c2ccc(CNCCc3ccccc3)cc2)c1)C1CCN(Cc2ccccc2)CC1.O=C(O)C(F)(F)F`, in that order: 99%, 50% and 32%.
The matching figures for `CC[C@H]1CN2CC[C@H]1C[C@H]2[C@H](O)c1cc(-c2ccc(SC)cc2)nc2ccc(OC)cc12.Cl`: 98%, 99% and 9%.
On to `O=C(/C=C/c1cccc(Cl)c1)NC1CCC(CN2CCC(c3c[nH]c4ccccc34)CC2)CC1` (stereo not given), for which the Inhibition in test [1] was 100%; in test [2] it was 82% and 55%; in test [3], 35% and 42%.
`Cc1ccc(CC(C)NCC(O)c2cccc(C(F)(F)F)c2)cc1F.Cl` (stereo not given): the values for the Inhibition in test [1], in test [2] and in test [3] were 97%, 91% and 15%, respectively.
For `Cc1[nH]c2ccccc2c1C1=CCN(CCN2CCOc3c(Br)cccc3C2=O)CC1`, in that order: 97%, 76% and 15%.
For `COc1ccc(OC)c(C=CC(=O)NC2CCC(CN3CCC(c4c[nH]c5ccccc45)CC3)CC2)c1` (stereo not given), in that order: 98%, 62% and 43%.
The matching figures for `CCOc1ccc(Br)cc1/C=C/C(=O)Nc1ccc2c(c1)C1CCC2N1C.O=C(O)C(F)(F)F` (stereo not given): 89%, 26% and 60%.
For the molecule `CC(=O)Nc1ccc2[nH]cc(C3CCN(CC4CCN(C(=O)/C=C/c5ccc(Cl)c(Cl)c5)CC4)CC3)c2c1`, the Inhibition in test [1] was 96%; in test [2], 41%; in test [3], 10%.
The matching figures for `CC(C)CNCc1cccc(-c2ccc(CN(C(=O)Nc3ccccc3)C3CCN(Cc4ccccc4)CC3)cc2)c1.O=C(O)C(F)(F)F`: 100%, 61% and 41%.
For `CCCCCc1cc(O)c2c(c1)OC(C)(C)CC2C1=CCN(Cc2cnc3ccccc3c2)CC1.Cl.O` (stereo not given), in that order: 98%, 98% and 27%.
The matching figures for `Cc1[nH]c2cc(Cl)ccc2c1C1=CCN(CCCCC2(C)C(=O)Nc3c(F)cccc32)CC1` (stereo not given): 90%, 74% and 14%.
As for `COc1ccc(C=CC(=O)N2CCC(CN3CCC(c4c[nH]c5ccccc45)CC3)CC2)cc1OC`, the results for the Inhibition in test [1], in test [2] and in test [3] were 94%, 4% and 20%, respectively.
As for `Cc1ccc(C)c(C=CC(=O)NC2CCC(CN3CCC(c4c[nH]c5ccccc45)CC3)CC2)c1` (stereo not given), the Inhibition was 100% in test [1]; 55% and 80% in test [2]; 46% and 38% in test [3].
For the molecule `Cc1ccc(C[C@@H](C)NC[C@H](O)c2cccc(C(F)(F)F)c2)cc1.O=C(O)/C=C/C(=O)O`, the Inhibition was 100% in test [1], 79% in test [2] and 10% in test [3].
Regarding `C[C@@H](CC1CCCCC1)NCc1ccccc1O`, the Inhibition in test [1] was determined as 98%; in test [2] it was 67%; in test [3], 9%.
